Compound activity deposited in PubChem BioAssay by National Center for Advancing Translational Sciences (NCATS).
Only some compounds are listed: those with a hit (about 6.4% of all), similar ones and a draw of the others.
RORg inh: blocks mouse ROR gamma transcriptional activity; P51450; Drosophila S2 Gal4-RORgamma UAS-luciferase reporter, 20 h; Potency, µM (doses to about 53.6 µM), for the others: at the top dose activity change, negative = inhibition, most hits filed as inhibitors; 5.4% of 310,000 active; also: nearly all actives have a fitted effect of over 60% in size
Target sequence (P51450 whole entry, looked up, the tested form may be a part): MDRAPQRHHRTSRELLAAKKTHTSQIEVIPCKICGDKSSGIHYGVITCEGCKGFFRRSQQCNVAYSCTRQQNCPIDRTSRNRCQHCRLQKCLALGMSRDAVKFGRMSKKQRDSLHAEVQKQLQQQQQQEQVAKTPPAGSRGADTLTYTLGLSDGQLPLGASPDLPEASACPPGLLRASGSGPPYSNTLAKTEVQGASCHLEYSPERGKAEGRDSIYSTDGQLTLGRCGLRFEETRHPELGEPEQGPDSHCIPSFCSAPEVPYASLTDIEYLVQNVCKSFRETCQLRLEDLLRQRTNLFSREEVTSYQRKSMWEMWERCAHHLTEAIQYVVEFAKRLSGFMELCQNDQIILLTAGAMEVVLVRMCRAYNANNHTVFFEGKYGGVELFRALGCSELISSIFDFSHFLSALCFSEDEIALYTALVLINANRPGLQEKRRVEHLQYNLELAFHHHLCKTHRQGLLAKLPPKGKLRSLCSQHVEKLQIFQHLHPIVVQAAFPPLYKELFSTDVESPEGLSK
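Drosophila S2 cells stably expressing Gal4-DBD/mouse RORγ fusion under metallothionein promoter plus UAS-luciferase; compound 1 h, then 700 uM CuSO4 induction for 20 h at ambient temperature; inhibition read as reduced luminescence.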
Luc counter: blocks Kinase-Glo luciferase, a counter-screen artifact; 0.28% of 200,000 active; Potency, µM (doses to about 38.3 µM), inactives show top-dose activity change, negative = inhibition, usual class: inhibitors; Kinase-Glo luciferase, ATP luminescence, 8 min; Q27757; also: nearly all actives have a fitted effect of over 60% in size
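Substrate mix (final 50 mM imidazole pH 7.2, 50 mM KCl, 7 mM MgCl2, 10 uM ATP, 0.01% Tween 20, 0.05% BSA) plus pin-tool compound, then Kinase-Glo detection mix; 8 min ambient, luminescence read.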
Gal4-VP16 FLuc: counter-screen for ROR gamma inhibitors: Gal4-VP16 reporter | Drosophila S2 Gal4-VP16 UAS-luciferase, luminescence, 20 h | Potency, µM (series often up to 53.6 µM), for the others: at the top dose activity, negative = inhibition, usual class: inhibitors | 3.5% of 310,000 active;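 also: Gal4-VP16 expression switched on by copper sulfate through the metallothionein promoter; nearly all actives have a fitted effect of over 50% in size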
* marks the source's active call; other numbers are inactive results; ? = inconclusive; · = not tested or not shown; [ ] = remark or other dose. Calls follow the shape of the dose curve; as a rule, active = well fitted curve in the direction sought with a large enough effect; inconclusive = small, poorly fitted or top-dose-only effect, or another doubt; inactive = no such curve, though single readings can be large; an effect the other way counts as inactive or inconclusive. % is scaled to controls: 0 for no effect and ±100 for the full control effect; potency is read from the fitted curve at half-maximal effect.

SMILES | RORg inh | Luc counter | Gal4-VP16 FLuc
Cc1cc(C)nc(SC2CC(=O)N(c3ccc(Br)cc3)C2=O)n1 (configuration not stated) | 25% | · | 7%
Cc1nnc(N/N=C\c2ccc(-c3ccccc3[N+](=O)[O-])o2)n1N | ? | 0% | ?
Cc1ccc(NC(=O)CCC(=O)c2cccs2)cc1F | -2% | · | -10%
Cc1cc(-c2ccccc2)nc(N/N=C/c2ccccc2F)n1 | ? | · | 18µM*
CC(=Nc1ccccc1O)c1sc2ccccc2c1O | 2µM* | · | ?
Cc1cc(C)cc(C(=O)NCC(=O)OC(C)C(=O)N(C)c2ccccc2)c1 (configuration not stated) | 20% | -1% | -7%
O=C(N/N=C/c1ccncc1)c1cc([N+](=O)[O-])cc([N+](=O)[O-])c1 | -33% | 1% | -11%
S=c1[nH]nc(-c2ccc3ccccc3n2)n1-c1ccc(Cl)cc1 | 1.1µM* | 0% | 1.4µM*
CCOc1ccccc1C(=O)NC1CCNCC1 | 1%[1.91 µM] | · | 7%
COc1cccc(/C=N/NC(=O)c2c(C)nc3ccc(Br)cn23)c1O | 2.5µM* | -4% | 2.5µM*
CCOCCCNc1nc(=S)[nH]c2cc(OC)c(OC)cc12 | ? | -6% | -13%
COCCn1c(C)cc(C2=NNC(=Nc3ccccc3F)SC2)c1C | 0.79µM* | -15% | ?
O=C(/C=C/c1ccc(Cl)cc1Cl)c1nc2ccccc2[nH]1 | -45% | -4% | 1%
COC(=O)c1ccc(C(=O)OC)c(NC(=S)N2CCCC(CO)C2)c1 (configuration not stated) | 2% | 0% | -4%
CC1CN(CCCCN2C(=O)c3ccccc3C2=O)CC(C)O1 (configuration not stated) | -5% | 3% | -13%
CCOc1ccc(C2NC(=O)C(C#N)=C(S)N2c2ccc(C)cc2)cc1OC (configuration not stated) | 14µM* | -1% | ?
CC(C)CN(CC(C)C)S(=O)(=O)N1CCC(C(=O)NC2CCCCCCC2)CC1 | 12% | 0% | -1%
O=C(/C=C/NNC(=O)c1ccc(Cl)cc1)c1ccccc1 | 11µM* | 1% | ?
Fc1ccc(CNC(=S)NCc2cccc(Cl)c2)cc1 | 45% | · | ?
O=C(Nc1nc2ccccc2n1CCN1CCOCC1)c1ccc(COc2ccccc2Br)o1 | 2µM* | -2% | 5.6µM*
Cc1ccc(NC(=O)c2ccc(Cn3cc([N+](=O)[O-])cn3)cc2)c(C)c1 | 15% | 2% | 3%
O=C(O)Cc1sc(N/N=C\c2ccccc2)nc1-c1ccccc1 | -28% | -4% | -25%
COCCNC(=O)CSc1nc2scc(-c3ccccc3)c2c(=O)[nH]1 | 38% | · | 0%
Cc1ccc(-n2c(Cl)c(Cl)nc(Cl)c2=O)cc1 | 2.8µM* | -2% | 5µM*
Cc1cc2c(nc1C)CCCCN2C[C@H](C)O/N=C\[C@@H](C)[C@H](OCc1ccccc1)C(C)C | -13%[10 µM] | · | -12%[10 µM]
SMILES | RORg inh | Luc counter | Gal4-VP16 FLuc
CC(C)NC(=O)c1cccc2c1-c1ccccc1C2=O | 11% | · | 2%
COCCN(CCOC)S(=O)(=O)c1ccc(C(=O)Nc2sc3c(c2C(N)=O)CCCCC3)cc1 | ? | -3% | ?
COC(=O)C/C=C/[C@@H](C)[C@H](NC(=O)OCC(Cl)(Cl)Cl)c1ccc2ccccc2c1 | 12% | 0% | 1%
O=C(O)/C(=C\c1ccccc1OC(F)F)Sc1nnc(-c2ccc(F)cc2)o1 | 8% | -1% | -8%
Cc1ccnc(SCC(=O)c2cccc([N+](=O)[O-])c2)n1 | -7% | 2% | -6%
COc1ccc(N(C(=O)c2csnn2)C(C(=O)NC2CCCC2)c2ccccc2)cc1 (configuration not stated) | 14% | · | 11%
COc1ccc(NC(=O)CN2CCC(C(N)=O)(N3CCCCC3)CC2)c(OC)c1 | -15% | 2% | 16%
Cc1ccc(C(C)C)cc1S(=O)(=O)NCc1ccccn1 | 14µM* | · | ?
Cc1ccc(NC(=O)COc2ccccc2C(=O)Nc2ccccc2)cc1Cl | 32% | 0% | -17%
COc1cc(C(=O)O/N=C2/C=C(C)C(=O)C=C2C)cc(OC)c1OC | -38% | 2% | -14%
O=C(Nc1ccccn1)Nc1cccs1 | 22% | 9% | 10µM*
Cc1ccccc1N=Nc1ccc(N=Nc2c(O)ccc3ccccc23)c(C)c1 | -18%[10 µM] | · | -21%
